The record followed here is the supplement of paper PMC6124720.

This experiment has as its system Pseudogymnoascus destructans 20631-21. The experiment can be described thus: growth activity index (DuctApe, 0 = no growth, 9 = maximal growth) (index 0-9); higher = more fungal growth (less inhibition), active = 0 or less; extreme values may be limits of the assay. The following applies: temperature: 13 °C, YPD.
Setting [1] is: concentration level (1-4, increasing; Biolog proprietary): 1.
[2] abbreviates: concentration level (1-4, increasing; Biolog proprietary): 2.
Where [3] appears, read: concentration level (1-4, increasing; Biolog proprietary): 3.
[4] abbreviates: concentration level (1-4, increasing; Biolog proprietary): 4.

SMILES strings stand for the structures. Values without a mark were called inactive.
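Also: biolog Phenotype Microarray plates PM21–25, OD595 followed daily over 11 days, growth curves converted to index, mean of two independent experiments.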

`CCCCC(C#N)(Cn1cncn1)c1ccc(Cl)cc1` (centres undefined) [Myclobutanil] (Biolog plate: PM22): the growth activity index is, setting by setting: under setting [1], 5.33; under setting [2], 0.667; under setting [3], 0 (active); under setting [4], 0 (active).
For `O=[As]([O-])([O-])[O-].[Na+].[Na+].[Na+]` [Sodium Arsenate] (Biolog plate: PM22), the growth activity index by setting is: under setting [1], 4.67; under setting [2], 4.33; under setting [3], 4; under setting [4], 2.
Consider `Nc1ccncc1` [4-Aminopyridine] (Biolog plate: PM25), for which the growth activity index is 4.67 under setting [1], 4 under setting [2], 4.33 under setting [3] and 1.33 under setting [4].
The matching figures for `CN(CC[C@H](N)CC(=O)N[C@H]1C=C[C@H](n2ccc(N)nc2=O)O[C@@H]1C(=O)O)C(=N)N` [Blasticidin S] (Biolog plate: PM24): 4.67, 4.33, 4 and 4.
For `CCCC1COC(Cn2cncn2)(c2ccc(Cl)cc2Cl)O1` (centres undefined) [Propiconazole] (Biolog plate: PM24), the growth activity index under setting [1] is 4.67, the growth activity index under setting [2] was 2, the growth activity index under setting [3] was 1 and the growth activity index under setting [4] is 0.333.
Turning to `O=[As][O-].[Na+]` [Sodium Arsenite] (Biolog plate: PM23), the growth activity index is 4 under setting [1], 4.67 under setting [2], 4.33 under setting [3] and 5 under setting [4].
The matching figures for `CCCCCCCCCCCCCCCC[n+]1ccccc1` [Cetylpyridinium chloride] (Biolog plate: PM21): 5.25, 0 (active), 0 (active) and 0 (active).
For `C[C@@H]1C[C@@H]([C@H](O)CC2CC(=O)NC(=O)C2)C(=O)[C@@H](C)C1` [Cycloheximide] (Biolog plate: PM22) the same measures were 5, 4, 4.33 and 4.33.
In the case of `[Cl][Ni][Cl]` [Nickel chloride] (Biolog plate: PM21), the growth activity index was 5 under setting [1], 4.25 under setting [2], 4.5 under setting [3] and 5 under setting [4].
In the case of `N.N.[Cl][Pt][Cl]` [Cisplatin] (Biolog plate: PM24), the growth activity index by setting is: under setting [1], 5; under setting [2], 4.67; under setting [3], 4; under setting [4], 4.
On to `CNC1CC(N)C(O)C(OC2OC(CO)C(O)C3OC4(OC(C(N)CO)C(O)C(O)C4O)OC23)C1O` (centres undefined) [Hygromycin B] (Biolog plate: PM25), for which the growth activity index by setting is: under setting [1], 2.67; under setting [2], 2; under setting [3], 1; under setting [4], 0 (active).
For `[Cl][Cr]([Cl])[Cl]` [Chromium (III) chloride] (Biolog plate: PM23) the same measures were 5.33, 4, 2 and 3.33.
The matching figures for `[Cl][Cd][Cl]` [Cadmium Chloride] (Biolog plate: PM23): 4.33, 2, 0.667 and 0 (active).
In the case of `[K+].[K+].[O]=[Cr](=[O])([O-])[O-]` [Potassium Chromate] (Biolog plate: PM24), the growth activity index by setting is: under setting [1], 3.33; under setting [2], 4; under setting [3], 4; under setting [4], 4.33.
On to `[O-][I+3]([O-])([O-])O` [Sodium metaperiodate] (Biolog plate: PM23), for which the growth activity index under setting [1] is 2, the growth activity index under setting [2] is 2, the growth activity index under setting [3] was 4.33 and the growth activity index under setting [4] is 5.
With `[N-]=[N+]=CC(=O)OC[C@H](N)C(=O)O` [Azaserine] (Biolog plate: PM22), the growth activity index is 5 under setting [1], 4.33 under setting [2], 4.67 under setting [3] and 4.67 under setting [4].
As to `O=[Se](=O)([O-])[O-].[Na+].[Na+]` [Sodium Selenate] (Biolog plate: PM23), the growth activity index is, setting by setting: under setting [1], 5; under setting [2], 4; under setting [3], 2.67; under setting [4], 3.
The matching figures for `N#CO` [Sodium Cyanate] (Biolog plate: PM23): 5, 4.67, 4.33 and 4.67.
With `CC1C=CC=CCCC=CC=CC=CC=CC(OC2OC(C)C(O)C(N)C2O)CC2OC(O)(CC(O)C(O)CCC(O)CC(O)CC(O)CC(=O)OC(C)C(C)C1O)CC(O)C2C(=O)O` (centres undefined) [Nystatin] (Biolog plate: PM21), the growth activity index under setting [1] was 1.75, the growth activity index under setting [2] was 0 (active), the growth activity index under setting [3] was 0 (active) and the growth activity index under setting [4] is 0 (active).
As to `Nc1ncn[nH]1` [3-Amino-1,2,4-triazole] (Biolog plate: PM22), the growth activity index reads like this: under setting [1], 0 (active); under setting [2], 0 (active); under setting [3], 0 (active); under setting [4], 0 (active).
`[Na+].[Na+].[O]=[Cr](=[O])([O-])[O][Cr](=[O])(=[O])[O-]` [Sodium Dichromate] (Biolog plate: PM21): the growth activity index is, setting by setting: under setting [1], 4.25; under setting [2], 5; under setting [3], 5; under setting [4], 4.25.
